DT40 TDP1 CPT – growth inhibition of DT40 Tdp1-/-;hTDP1 cells with camptothecin (screen for TDP1 inhibitors) | chicken DT40 Tdp1-/-;hTDP1 cells + 20 nM CPT, ATP luminescence, 48 h | Potency, µM (top dose mostly 46.2 µM), inactives show top-dose activity change, negative = growth inhibition, usual class: inhibitors | hit rate 12% among 420,000; note: potency is the fitted concentration of half-maximal effect; nearly all actives have a fitted effect of over 55% in size
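Cell growth measured by CellTiter-Glo luminescence after a minimum 48 h, 37 C compound exposure with 20 nM CPT in Tdp1-knockout DT40 cells stably expressing hTDP1, seeded 400/well; qHTS titration format.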
IL-1B inflam inh – inhibitors of inflammasome signaling (IL-1 beta secretion); THP-1 LPS/ATP IL-1B secretion, AlphaLISA, 16 h; hits give low values; activity change, % at 57.5 µM; hit rate 4.7% among 360,000; in the data active = activity change below about -50%; inconclusive = mostly about -30% to -49%
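Secreted IL-1B measured by AlphaLISA bead assay after 16 h compound exposure of THP-1 cells; compounds (final up to 57.5 uM) added 1 h before LPS (250 ng/mL) and ATP (1.25 mM) stimulation; lower signal means less secretion.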
HT1080NT lethal – kills 2HG-producing HT-1080-NT fibrosarcoma cells. hit rate 1.6% among 360,000. Potency, µM (top dose mostly 46.1 µM), for the others: top-dose activity, negative = less viability, hits mostly cytotoxic. HT-1080-NT fibrosarcoma viability, CellTiter-Glo ATP luminescence, 48 h;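 note: NT is the 2HG producing partner of a matched IDH1 knockdown line; potency is the fitted concentration of half-maximal effect; 0% = DMSO-treated cells and -100% = media-only wells without cells; nearly all actives have a fitted effect of over 55% in size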
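Viability by CellTiter-Glo luminescence after 48 h compound exposure at 37C of HT-1080-NT cells (750/well, RPMI, 5% FBS). % activity scaled between DMSO wells and medium-only wells, then curve-fitted and categorized by curve class.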
ALOX12 inh – inhibitors of human 12S-lipoxygenase ALOX12 | Potency, µM (titrated, usually from 108 µM), without a hit: at the highest dose activity change, negative = inhibition, actives largely listed as inhibitors | AID 1671190 | hit rate 1.1% among 580,000 | purified 12hLO, xylenol orange hydroperoxide absorbance | P18054; note: potency is the fitted concentration of half-maximal effect
Target sequence (P18054 whole entry, looked up): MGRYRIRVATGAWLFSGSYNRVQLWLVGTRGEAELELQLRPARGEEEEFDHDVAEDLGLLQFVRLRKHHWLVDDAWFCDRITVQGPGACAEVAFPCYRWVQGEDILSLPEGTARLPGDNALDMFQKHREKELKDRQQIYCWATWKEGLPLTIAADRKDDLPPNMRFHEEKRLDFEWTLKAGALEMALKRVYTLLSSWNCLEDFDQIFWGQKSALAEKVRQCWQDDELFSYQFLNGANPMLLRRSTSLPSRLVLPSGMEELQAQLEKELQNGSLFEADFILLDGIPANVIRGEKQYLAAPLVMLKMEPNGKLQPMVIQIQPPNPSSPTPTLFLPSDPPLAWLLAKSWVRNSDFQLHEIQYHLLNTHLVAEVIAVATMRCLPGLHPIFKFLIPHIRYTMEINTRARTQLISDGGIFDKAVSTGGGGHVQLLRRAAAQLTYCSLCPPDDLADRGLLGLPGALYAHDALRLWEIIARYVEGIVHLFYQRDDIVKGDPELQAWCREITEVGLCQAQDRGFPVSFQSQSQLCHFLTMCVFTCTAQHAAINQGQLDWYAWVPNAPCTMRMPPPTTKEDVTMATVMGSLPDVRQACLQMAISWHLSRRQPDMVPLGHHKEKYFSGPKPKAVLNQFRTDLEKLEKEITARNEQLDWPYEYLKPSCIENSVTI
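Hydroperoxide product was detected by ferrous iron/xylenol orange as the 573 to 405 nm absorbance ratio. Arachidonic acid at 40 uM (final) was turned over for 30 min at room temperature by 150 nM human 12hLO, pH 7.0 Hepes buffer, after 15 min compound preincubation.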
HT1080 IDH1KD tx – toxicity to HT-1080 IDH1 knockdown cells (counter line). AID 686971. Potency, µM (highest dose often 46.1 µM), inactives show at the top dose activity, negative = toxicity, usual class: cytotoxic. HT-1080 IDH1 knockdown viability, ATP luminescence, 48 h. hit rate 2% among 360,000;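 note: potency is the fitted concentration of half-maximal effect; 0% = DMSO wells and -100% = cell-free medium wells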
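Viability of IDH1-knockdown HT-1080 fibrosarcoma cells was assessed by CellTiter-Glo after 48 h at 37 °C with titrated compound; concentration-effect curves were classified by fit quality and response size.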
TDP1 cell noCPT – qHTS for Inhibitors of human tyrosyl-DNA phosphodiesterase 1 (TDP1): qHTS in cells in absence of CPT; DT40 Tdp1-/- hTDP1 cells, no CPT, ATP luminescence, 48 h; hit rate 15% among 420,000; AID 686978, 2013; Potency, µM (top dose mostly 46.2 µM), for inactives: at the top dose activity change, negative = growth inhibition, actives largely listed as inhibitors; note: potency is the fitted concentration of half-maximal effect; nearly all actives have a fitted effect of over 55% in size
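Compound effects on proliferation are scored in DT40 Tdp1-/-;hTDP1 cells in the absence of CPT. ATP levels (CellTiter-Glo luminescence) are recorded after a ≥48 hr, 37 °C incubation.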
* = called active by the depositor. Shown is part of a subset that was picked to be rich in hits. Unless noted, calls come from the whole dose curve; as a rule, active = well fitted curve in the direction sought with a large enough effect; inconclusive = small, poorly fitted or top-dose-only effect, or another doubt; inactive = no such curve, though single readings can be large; an effect the other way counts as inactive or inconclusive. Unless noted, % is set by controls: 0 for no effect and ±100 for the full control effect.

What do the screens show for `O=C(NC(c1ccccc1)c1ccccc1)C12CC3CC(CC(O)(C3)C1)C2`?
ALOX12 inh: 12.0%

Results for COc1ccc(S(=O)(=O)n2cnc3cc(C)c(C)cc32)cc1C ?
DT40 TDP1 CPT: 11.6µM*; IL-1B inflam inh: -53.3*; HT1080NT lethal: inconclusive; ALOX12 inh: -7.4%; HT1080 IDH1KD tx: 0.0%; TDP1 cell noCPT: inconclusive

How did O=C(NCc1cccs1)c1ccc2c(c1)sc1nc(-c3ccccc3)cn12 do in these assays?
DT40 TDP1 CPT: 18.4µM*; ALOX12 inh: inconclusive; TDP1 cell noCPT: 23.1µM*

What do the screens show for `CNC(=O)C1Cc2c(-c3cccc(F)c3)ccnc2O1` (stereo unspecified)?
DT40 TDP1 CPT: -10.7%; IL-1B inflam inh: 17.3; HT1080NT lethal: 25.1%; ALOX12 inh: 0.9%; HT1080 IDH1KD tx: 25.6%; TDP1 cell noCPT: 4.5%

How did N#C/C(=C/c1ccc(F)cc1)C(N)=S do in these assays?
DT40 TDP1 CPT: -12.9%; IL-1B inflam inh: 36.6; HT1080NT lethal: 18.1%; ALOX12 inh: -25.0%; HT1080 IDH1KD tx: 7.9%; TDP1 cell noCPT: -26.6%

Results for Cc1ccc(C)c(C(=O)OCC(=O)Nc2cccc(S(=O)(=O)NC3=NCCCCC3)c2)c1 ?
DT40 TDP1 CPT: inconclusive; IL-1B inflam inh: -68.7*; HT1080NT lethal: -16.0%; ALOX12 inh: -10.1%; HT1080 IDH1KD tx: -20.6%; TDP1 cell noCPT: inconclusive

How did CC(C)=C1C2CCC1C1C(=O)N(c3ccc4c(c3)OCO4)C(=O)C21 (stereo unspecified) do in these assays?
DT40 TDP1 CPT: -5.0%; IL-1B inflam inh: 0.9; HT1080NT lethal: 5.6%; ALOX12 inh: -10.9%; HT1080 IDH1KD tx: 2.9%; TDP1 cell noCPT: -24.8%

How did O=C(/C=C/c1cccc([N+](=O)[O-])c1)NCCSCc1ccc(Cl)cc1Cl do in these assays?
DT40 TDP1 CPT: 29.1µM*; IL-1B inflam inh: -74.9*; HT1080NT lethal: -52.0%; ALOX12 inh: -16.1%; HT1080 IDH1KD tx: inconclusive; TDP1 cell noCPT: 23.1µM*

Results for CC(C)CC(=O)C(C#N)C(=O)Nc1ccccc1Cl (stereo unspecified) ?
ALOX12 inh: 5.2%

How did CCC(C)(C)C1CCC2(CC1)NC(=O)N(CC(=O)Nc1nc(-c3ccc(C)cc3)cs1)C2=O (stereo unspecified) do in these assays?
DT40 TDP1 CPT: inconclusive; IL-1B inflam inh: 15.6; HT1080NT lethal: -0.3%; ALOX12 inh: 0.0%; HT1080 IDH1KD tx: 4.2%; TDP1 cell noCPT: 7.31µM*

What do the screens show for `CC(OC(=O)c1oc2ccccc2c1COc1ccccc1)C(N)=O` (stereo unspecified)?
DT40 TDP1 CPT: inconclusive; IL-1B inflam inh: 2.4; HT1080NT lethal: 1.2%; ALOX12 inh: 19.2%; HT1080 IDH1KD tx: -9.6%; TDP1 cell noCPT: -18.9%

Results for N#Cc1ccc(/C=N/Nc2cccc(Cl)c2)cc1 ?
ALOX12 inh: 2.51µM*

Results for CC(NCC(O)COCc1ccc(Cl)cc1)c1ccccc1 (stereo unspecified) ?
DT40 TDP1 CPT: inconclusive; IL-1B inflam inh: -58.5*; HT1080NT lethal: -28.0%; ALOX12 inh: -20.9%; HT1080 IDH1KD tx: inconclusive; TDP1 cell noCPT: inconclusive

What do the screens show for `Cc1cc(C)nc(N2CCC(C(=O)NCc3ccccc3F)CC2)n1`?
DT40 TDP1 CPT: 2.4%; IL-1B inflam inh: 18.1; HT1080NT lethal: -7.3%; ALOX12 inh: 6.5%; HT1080 IDH1KD tx: 10.1%; TDP1 cell noCPT: 13.1%

Screening results from PubChem.
